Eight compounds from PubChem BioAssay (NCI) can be followed below.

Some test systems named below: SK-MEL-2 melanoma; EKVX NSCLC; SN12C renal; UO-31 renal; TK-10 renal; ACHN renal; CAKI-1 renal; A498 renal; CCRF-CEM leukemia; MOLT-4 leukemia; SR leukemia; RPMI-8226 leukemia; OVCAR-8 ovarian; OVCAR-4 ovarian; SK-OV-3 ovarian; IGROV1 ovarian; OVCAR-3 ovarian; HS 578T breast; NCI/ADR-RES ovarian; OVCAR-5 ovarian.
What all share (experiment): NCI-60 one-dose screen, 48 h (100 = growth as untreated, 0 = no growth, -100 = all killed)
Common to all, as to conditions: 10 µM unless noted

Compounds without any hit were thinned out: in the full panel of roughly 83,000, 20% have a hit.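 Method: cells in 96-well plates; compound added at one concentration; 48 h incubation; percent growth measured; values under 10 scored active.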 Unmarked numbers belong to inactive results. The source made the active and inactive calls.

As for `COc1ccc(/C=C(\C#N)c2cc(OC)c(OC)c(OC)c2)cc1`, the growth in the experiment with SK-MEL-2 melanoma is 64.7%; with EKVX NSCLC it was 54.7%; in the experiment on SN12C renal, 27.9%; in the experiment on UO-31 renal, 28.5%; with TK-10 renal, 74.1%; in the experiment on ACHN renal, 24.7%. Also, the growth with CAKI-1 renal is 41.4%; with A498 renal it was 7.06% (active); in the experiment on CCRF-CEM leukemia it was 14.9%; with MOLT-4 leukemia, 8.39% (active); in the experiment with SR leukemia, 12.1%; in the experiment with RPMI-8226 leukemia, 12.3%. Moreover, the growth in the experiment with OVCAR-8 ovarian is 15.6%; with OVCAR-4 ovarian it was 35.4%; in the experiment on SK-OV-3 ovarian, -6.74% (active); in the experiment with IGROV1 ovarian, 17.9%; with OVCAR-3 ovarian, -25.1% (active); with HS 578T breast, 36%. In addition, the growth in the experiment with NCI/ADR-RES ovarian is 2.63% (active).
In the case of `COc1cc(C2CC(c3ccc(Cl)cc3)=NN2C(C)=O)ccc1Oc1nc2c(c(=O)n(C)c(=O)n2C)n1C` (stereo not given), the growth with SK-MEL-2 melanoma is 105%; with EKVX NSCLC, 83.6%; with SN12C renal, 50.3%; in the experiment with UO-31 renal, 76.3%; in the experiment with TK-10 renal, 110%; in the experiment with ACHN renal, 87.2%. Besides, the growth is 81.5% in the experiment with CAKI-1 renal; 77.4% in the experiment on A498 renal; 80.5% in the experiment with CCRF-CEM leukemia; 62.6% with MOLT-4 leukemia; 78.5% in the experiment on SR leukemia; 72.1% with RPMI-8226 leukemia. In addition, the growth is 92.2% in the experiment with OVCAR-8 ovarian; 67.9% in the experiment on OVCAR-4 ovarian; 112% with SK-OV-3 ovarian; 82.3% with IGROV1 ovarian; 102% in the experiment on OVCAR-3 ovarian; 80.5% in the experiment on HS 578T breast.
Take `CCOC(=O)Nc1ccc2nc(Sc3ccc(Cl)cc3)sc2c1`: the growth with SK-MEL-2 melanoma is 46.8%; in the experiment on EKVX NSCLC it was 57.6%; in the experiment with SN12C renal, 40.4%; in the experiment on UO-31 renal it was 43.9%; in the experiment on TK-10 renal, 53.1%; in the experiment on ACHN renal, 61.5%. Besides, the growth was 19.2% in the experiment on CAKI-1 renal; 58% in the experiment on A498 renal; 20.2% with CCRF-CEM leukemia; 37.8% with MOLT-4 leukemia; 9.2% (active) in the experiment on SR leukemia; 21.5% with RPMI-8226 leukemia. The growth in the experiment on OVCAR-8 ovarian is 44.6%; in the experiment on OVCAR-4 ovarian it was 50.3%; with SK-OV-3 ovarian, 22.5%; in the experiment on IGROV1 ovarian, 43.4%; with OVCAR-3 ovarian, 0.656% (active); in the experiment with HS 578T breast it was 50.8%. In addition, in the experiment on NCI/ADR-RES ovarian, the growth is 14%.
As to `Cc1cccc(/C=N/n2c(-c3ccc(Cl)cc3)nc3c(Br)cc(Br)cc3c2=O)c1`, the growth in the experiment with SK-MEL-2 melanoma is 72.5%; in the experiment on EKVX NSCLC, 52.3%; in the experiment with SN12C renal, 47.9%; in the experiment on UO-31 renal it was 41.8%; in the experiment on TK-10 renal, 26.8%; in the experiment on ACHN renal it was 13.5%. For the same compound, the growth is 31.2% in the experiment with CAKI-1 renal; 99.6% in the experiment with A498 renal; 75.6% in the experiment on CCRF-CEM leukemia; 55.4% in the experiment on MOLT-4 leukemia; 73.1% in the experiment with SR leukemia; 32.5% in the experiment with OVCAR-8 ovarian. In addition, the growth with OVCAR-5 ovarian is 50.2%; with OVCAR-4 ovarian, -3.16% (active); with SK-OV-3 ovarian it was 39.5%; in the experiment with IGROV1 ovarian, 31.9%; in the experiment on OVCAR-3 ovarian, 38.2%; in the experiment on HS 578T breast, 65.1%. The growth in the experiment with NCI/ADR-RES ovarian is 30.5%.
In the case of `CC1(C)CC(=O)c2cc3c(N)c(C(=O)Nc4ccc(Cl)cc4)sc3nc2C1`, the growth in the experiment on SK-MEL-2 melanoma is 101%; with EKVX NSCLC it was 93.2%; with SN12C renal, 110%; in the experiment on UO-31 renal, 109%; in the experiment with TK-10 renal it was 95.2%; in the experiment with ACHN renal, 117%. The growth in the experiment with CAKI-1 renal is 134%; in the experiment with A498 renal it was 75.6%; with CCRF-CEM leukemia, 97.2%; with MOLT-4 leukemia it was 104%; with SR leukemia, 113%; in the experiment with RPMI-8226 leukemia, 103%. Moreover, the growth with OVCAR-8 ovarian is 111%; in the experiment on SK-OV-3 ovarian, 106%; with IGROV1 ovarian, 111%; with OVCAR-3 ovarian, 111%; in the experiment on HS 578T breast, 109%; in the experiment with NCI/ADR-RES ovarian, 114%.
As for `C/C(=N\Nc1ccc([N+](=O)[O-])cn1)c1ccc(N)cc1`, the growth in the experiment on SK-MEL-2 melanoma is 100%; in the experiment with EKVX NSCLC, 109%; in the experiment with SN12C renal, 94.8%; in the experiment with UO-31 renal, 87.7%; with TK-10 renal, 105%; in the experiment on ACHN renal, 97.8%. Further, the growth is 101% in the experiment on CAKI-1 renal; 82.4% in the experiment with A498 renal; 96.3% in the experiment on CCRF-CEM leukemia; -11.7% (active) in the experiment with MOLT-4 leukemia; 21.8% with SR leukemia; 109% in the experiment on OVCAR-8 ovarian. The growth in the experiment on OVCAR-5 ovarian is 98.2%; in the experiment with OVCAR-4 ovarian it was 100%; with SK-OV-3 ovarian, 115%; with IGROV1 ovarian it was 93.5%; in the experiment on OVCAR-3 ovarian, 101%; in the experiment with HS 578T breast it was 109%. Moreover, in the experiment with NCI/ADR-RES ovarian, the growth is 115%.
For the compound `C=C1C(=O)O[C@H]2[C@H]1CC/C(COC(=O)NCc1[nH]nc3ccccc13)=C\CC[C@@]1(C)O[C@@H]21`, the growth in the experiment with SK-MEL-2 melanoma is 30.9%; with EKVX NSCLC, 50.1%; in the experiment with SN12C renal, 35.4%; in the experiment on UO-31 renal it was 71.5%; in the experiment with TK-10 renal, -4.85% (active); with ACHN renal, 14.4%. The growth is 16.6% in the experiment with CAKI-1 renal; 94.3% in the experiment with A498 renal; -6.22% (active) with CCRF-CEM leukemia; -12.7% (active) with MOLT-4 leukemia; 4.38% (active) in the experiment on SR leukemia; -10.2% (active) in the experiment with RPMI-8226 leukemia. The growth is 35.3% in the experiment with OVCAR-8 ovarian; 67.9% in the experiment with OVCAR-4 ovarian; 75.6% in the experiment with SK-OV-3 ovarian; -20.8% (active) in the experiment with IGROV1 ovarian; 5.37% (active) with OVCAR-3 ovarian; 62.5% in the experiment on HS 578T breast. Further, the growth in the experiment on NCI/ADR-RES ovarian was 85.7%.
Regarding `O=C(Nc1cccc(-n2ccc3c(NC(=O)c4ccccc4)nccc32)c1)c1ccc(N2CCOCC2)c(C(F)(F)F)c1`, the growth in the experiment with SK-MEL-2 melanoma is 13.4%; with EKVX NSCLC, 45.5%; with SN12C renal, 34%; with UO-31 renal, 5% (active); in the experiment on TK-10 renal it was 6.82% (active); with ACHN renal, 24.2%. Also, the growth in the experiment with CAKI-1 renal was 14.8%; in the experiment with A498 renal, 21.9%; in the experiment with CCRF-CEM leukemia it was 15.7%; in the experiment with MOLT-4 leukemia, 17.4%; in the experiment on SR leukemia it was 2.76% (active); in the experiment on OVCAR-8 ovarian it was 16.3%. Also, the growth is 41.1% in the experiment on OVCAR-5 ovarian; 51.7% in the experiment on OVCAR-4 ovarian; -6.21% (active) in the experiment on SK-OV-3 ovarian; 8.99% (active) with IGROV1 ovarian; 26.9% with OVCAR-3 ovarian; 55.5% in the experiment with HS 578T breast. Also, the growth with NCI/ADR-RES ovarian is 14.3%.
